Among all 39,000 compounds or so, about 3,300 (8.5%) were called active. Shown is part of a subset that was picked to be rich in actives.
system: HepG2; assay: cytotoxicity call (relative viability < 0.9); conditions: 10 µM

Compound | cytotoxicity call
Clc1ccc(/C=N/Cc2ccc(-c3cccs3)s2)cc1 | active
Cc1ccc(S(=O)(=O)N(C)C[C@@H]2OCCCC[C@H](C)Oc3ccc(NC(=O)CCC(F)(F)F)cc3C(=O)N([C@@H](C)CO)C[C@@H]2C)cc1 | active
CCc1nc2ccc(C(=O)Nc3ccc(OC)c(OC)c3)cn2c1N(CC)Cc1cccc(Br)c1 | inactive
C[C@@H]1CCCCO[C@@H](CN(C)Cc2ccccc2)[C@H](C)CN([C@@H](C)CO)C(=O)c2cc(NC(=O)Nc3cccc4ccccc34)ccc2O1 | inactive
C[C@@H]1CN([C@@H](C)CO)C(=O)Cc2cc(NS(C)(=O)=O)ccc2O[C@H]1CN(C)S(=O)(=O)c1cn(C)cn1 | inactive
C[C@H]1CN([C@@H](C)CO)C(=O)Cc2cc(NC(=O)Nc3ccc(F)cc3)ccc2O[C@H]1CN(C)C(=O)Nc1ccc(C(F)(F)F)cc1 | inactive
Cc1noc(C)c1S(=O)(=O)Nc1ccc2c(c1)C(=O)N([C@H](C)CO)C[C@@H](C)[C@@H](CN(C)C(=O)Nc1ccc(C(F)(F)F)cc1)OCCCC[C@@H](C)O2 | active
C[C@@H]1CCCCO[C@@H](CN(C)Cc2ccncc2)[C@H](C)CN([C@@H](C)CO)C(=O)c2cc(NC(=O)CCCCCC(=O)Nc3ccccc3N)ccc2O1 | inactive
COc1ccc(-c2cnc3c(c2)C(=O)N([C@H](C)CO)C[C@H](C)[C@H](CN(C)S(=O)(=O)c2ccc(C#N)cc2)O3)cc1 | inactive
C[C@@H]1CN([C@@H](C)CO)C(=O)c2cc(NS(=O)(=O)c3cccs3)ccc2O[C@@H](C)CCCCO[C@H]1CN(C)Cc1ccc(C(F)(F)F)cc1 | inactive
C[C@@H]1CCCCO[C@@H](CN(C)C(=O)NC2CCCCC2)[C@H](C)CN([C@H](C)CO)C(=O)c2cc(NC(=O)Nc3cccc4ccccc34)ccc2O1 | inactive
COc1cc2c(cc1OC)-c1onc(-c3ccc(OCCO[Si](C(C)C)(C(C)C)C(C)C)cc3)c1CCCN(C[C@@H](C)OC(=O)NCCCCCC(=O)NO)CC2 | active
Cc1noc(C)c1NC(=O)Nc1ccc2c(c1)CC(=O)N([C@H](C)CO)C[C@@H](C)[C@@H](CN(C)CC1CC1)O2 | inactive
CC(C)NC(=O)Nc1ccc2c(c1)CC(=O)N([C@H](C)CO)C[C@H](C)[C@H](CN(C)Cc1ccc(-c3ccccc3)cc1)O2 | inactive
C[C@H]1CN([C@@H](C)CO)C(=O)c2cc(NC(=O)c3ccncc3)ccc2O[C@H]1CN(C)Cc1ccc(Oc2ccccc2)cc1 | inactive
Cc1ccc(S(=O)(=O)Nc2cccc3c2O[C@H](CN(C)Cc2ccc(Oc4ccccc4)cc2)[C@@H](C)CN([C@@H](C)CO)C3=O)cc1 | inactive
CC(C)CC#Cc1ccc2c(c1)O[C@H](CN(C)C(=O)C1CCOCC1)[C@H](C)CN([C@H](C)CO)S2(=O)=O | inactive
O=C(C[C@H]1CC[C@H]2[C@@H](COC[C@H](O)CN2C(=O)Nc2cccc(Cl)c2)O1)NCc1ccccc1F | inactive
C[C@@H]1CCCCO[C@H](CN(C)Cc2ccc3c(c2)OCO3)[C@H](C)CN([C@H](C)CO)C(=O)c2cc(NS(=O)(=O)c3ccc(F)cc3)ccc2O1 | inactive
COc1ccc(COC[C@@]23Oc4ccccc4[C@@H](NC(=O)N2C(=O)c2ccccc2)[C@H]3CO[Si](C)(C)C(C)(C)C)cc1 | inactive
C[C@H](CO)N1C[C@H](C)[C@H](CN(C)S(=O)(=O)c2cccs2)Oc2ncc(C#Cc3cccc(F)c3)cc2C1=O | inactive
COc1cccc2c1C(=O)c1c(O)c3c(c(O)c1C2=O)C[C@](O)(C(C)=O)C[C@H]3O[C@H]1C[C@@H](N)[C@@H](O)[C@@H](C)O1 | active

Compound | cytotoxicity call
CC(=O)OC(C)C[N+](C)(C)C.[Cl-] (stereo unspecified) | active
C[C@H](CO)N1C[C@H](C)[C@@H](CN(C)S(=O)(=O)c2cccs2)Oc2ccc(NC(=O)CCCN(C)C)cc2C1=O | inactive
Cn1cnc2c1c(=O)[nH]c(=O)n2C | inactive
C[C@@H]1CN([C@@H](C)CO)C(=O)c2cc(NC(=O)Nc3ccc4c(c3)OCO4)ccc2O[C@H]1CN(C)Cc1ccc(-c2ccccc2)cc1 | active
C[C@H]1CN([C@@H](C)CO)C(=O)c2cc(NC(=O)Nc3ccc(F)cc3)ccc2O[C@H]1CN(C)Cc1ccc(Oc2ccccc2)cc1 | inactive
Cc1noc(C)c1NC(=O)Nc1ccc2c(c1)C(=O)N([C@@H](C)CO)C[C@@H](C)[C@H](CN(C)Cc1ccc(Cl)c(Cl)c1)O2 | inactive
C[C@@H]1CCCCO[C@@H](CN(C)Cc2ccccc2)[C@H](C)CN([C@H](C)CO)C(=O)c2cc(NC(=O)Nc3ccc(F)cc3)ccc2O1 | inactive
COC(=O)c1c(C)cc(OC)cc1O | inactive
CCc1c(C(=O)OC)nnn1-c1nonc1N | inactive
O=C(O)[C@H]1C2C(=O)N3CCCO[C@@H]3[C@]23C=C[C@H]1O3 (stereo partly specified) | inactive
CC(C)(C)OC(=O)C[C@@H]1CC=CC[C@@H](CC(=O)N[C@H](CO)Cc2ccccc2)C(=O)N[C@@H](C(C)(C)C)COC1=O | inactive
O=C(C1=C[C@@H](c2coc3ccccc3c2=O)C[C@@H](OCCCCO)O1)N1CCN(Cc2ccc3c(c2)OCO3)CC1 | inactive
C[C@H](CO)N1C[C@H](C)[C@H](CN(C)C(=O)Nc2ccc(F)cc2)Oc2ncc(C#Cc3ccc(C(F)(F)F)cc3)cc2C1=O | inactive
CCc1ccc(-c2cc3c(=O)n(CC(=O)NCCN4CCOCC4)nc(C)n3n2)cc1 | inactive
NCc1cnc2ccccc2c1 | inactive
C[C@H](CO)N1C[C@H](C)[C@H](CN(C)Cc2ccc(Oc3ccccc3)cc2)OCc2ccccc2-c2ccccc2C1=O | inactive
C[C@H](CO)N1C[C@H](C)[C@@H](CN(C)C(=O)c2ccncc2)Oc2cc(C#Cc3ccncc3)ccc2S1(=O)=O | active
C[C@@H]1CN([C@@H](C)CO)C(=O)c2c(c3ccccc3n2C)-c2ccccc2CO[C@H]1CN(C)S(=O)(=O)c1ccc(C(F)(F)F)cc1 | inactive
O=C(C[C@@H]1C[C@@H]2c3cc(NS(=O)(=O)c4ccc(F)cc4)ccc3O[C@@H]2[C@H](CO)O1)NCc1ccncc1 | inactive
C[C@@H]1CCCCO[C@H](CN(C)Cc2ccc3c(c2)OCO3)[C@H](C)CN([C@H](C)CO)C(=O)c2cc(NC(=O)Nc3ccc(F)cc3)ccc2O1 | inactive
Cc1ccc(S(=O)(=O)N(C)C[C@@H]2Oc3ccc(NC(=O)Nc4ccc(C(F)(F)F)cc4)cc3CC(=O)N([C@@H](C)CO)C[C@H]2C)cc1 | active
COC1C=COC2(C)Oc3c(C)c(O)c4c(O)c(c(C=NN5CCN(C)CC5)c(O)c4c3C2=O)NC(=O)C(C)=CC=CC(C)C(O)C(C)C(O)C(C)C(OC(C)=O)C1C (stereo unspecified) | inactive

Compound | cytotoxicity call
C[C@@H]1CN([C@H](C)CO)C(=O)Cc2cc(NC(=O)Cn3cnnn3)ccc2O[C@H]1CN(C)Cc1ccccc1 | inactive
C[C@@H]1CN([C@H](C)CO)C(=O)c2cc(NS(=O)(=O)c3ccc(Cl)cc3)ccc2O[C@@H](C)CCCCO[C@H]1CN(C)S(=O)(=O)c1ccc(F)cc1 | active
COc1ccc(NC(=O)Nc2ccc3c(c2)C(=O)N([C@H](C)CO)C[C@@H](C)[C@H](CN(C)Cc2ccc(C(F)(F)F)cc2)OCCCC[C@H](C)O3)cc1 | inactive
C[C@H]1CN([C@@H](C)CO)C(=O)c2cc(NC(=O)Nc3ccc(C(F)(F)F)cc3)ccc2O[C@@H]1CN(C)Cc1ccccc1 | inactive
N[C@H](C(=O)O)[C@H](O)c1ccc(O)c(O)c1 | inactive
COc1ccc([Si](C)(C)[C@@H]2[C@@H](CC(=O)N3CCC[C@H]3CO)O[C@]3(C(=O)N(Cc4cccc(N5C(=O)c6cccc7cccc5c67)c4)c4ccccc43)[C@H]2C)cc1 | inactive
Cc1noc(C)c1NC(=O)Nc1ccc2c(c1)C(=O)N([C@@H](C)CO)C[C@H](C)[C@@H](CN(C)S(=O)(=O)c1cccs1)OCCCC[C@H](C)O2 | inactive
COc1ccc(CN(C)C[C@@H]2Oc3ccc(NC(=O)Nc4ccc(C(F)(F)F)cc4)cc3C(=O)N([C@H](C)CO)C[C@H]2C)cc1 | active
C[C@@H]1CN([C@@H](C)CO)C(=O)Cc2cc(NS(=O)(=O)c3cn(C)cn3)ccc2O[C@@H]1CN(C)S(=O)(=O)c1cccs1 | inactive
Cc1ccc(S(=O)(=O)Nc2ccc3c(c2)C(=O)N([C@H](C)CO)C[C@H](C)[C@@H](CN(C)S(=O)(=O)c2ccc(C)cc2)OCCCC[C@@H](C)O3)cc1 | inactive
Cc1noc(C)c1NC(=O)Nc1ccc2c(c1)C(=O)N([C@@H](C)CO)C[C@@H](C)[C@@H](CN(C)Cc1ccc(C(F)(F)F)cc1)O2 | inactive
Nc1nc(Nc2ccccc2)nc2c1ncn2[C@@H]1O[C@H](CO)[C@@H](O)[C@H]1O | inactive
COC(=O)C[C@@H]1CC[C@@H]2[C@H](COC[C@H](O)CN2S(=O)(=O)c2ccccc2C)O1 | inactive
C[C@@H]1CCCCO[C@H](CN(C)C(=O)Nc2ccc(F)cc2)[C@@H](C)CN([C@H](C)CO)C(=O)c2cc(NC(=O)Nc3ccc(F)cc3)ccc2O1 | inactive
COc1ccc(S(=O)(=O)Nc2ccc3c(c2)C(=O)N([C@H](C)CO)C[C@@H](C)[C@H](CN(C)Cc2ccc(C(F)(F)F)cc2)OCCCC[C@H](C)O3)cc1 | inactive
C[C@@H]1CCCCO[C@@H](CN(C)CC2CCCCC2)[C@H](C)CN([C@H](C)CO)C(=O)c2cc(NS(=O)(=O)c3ccc(F)cc3)ccc2O1 | inactive
COc1ccc2c3c(n(c2c1)C)[C@H](CO)N(C[C@]13CCN(CC1)S(=O)(=O)C)C(=O)CN(C)C | inactive
CC(=O)OC1(C(C)=O)CCC2C3CC(C)C4=CC(=O)CCC4(C)C3CCC21C (stereo unspecified) | inactive
CCCn1nc(C)c(CN)c1C | inactive
C=CC[C@H](CC(=O)N(CCO)Cc1ccccc1)C(=O)N[C@H](COC(=O)[C@@H](CC=C)Cc1ccc(F)cc1)Cc1c[nH]c2ccccc12 | inactive
Cc1ccc(S(=O)(=O)Nc2ccc3c(c2)CC(=O)N([C@@H](C)CO)C[C@H](C)[C@H](CN(C)Cc2ccc(Cl)c(Cl)c2)O3)cc1 | active
COc1ccc(S(=O)(=O)Nc2ccc3c(c2)C(=O)N([C@@H](C)CO)C[C@@H](C)[C@@H](CN(C)C(=O)Nc2c(C)noc2C)OCCCC[C@@H](C)O3)cc1 | inactive

Source: the antibiotic and cytotoxicity screens of Wong et al. (2023)
